For part of these data: Measured potencies and affinities stand elsewhere.
Key:
Design in all cases: scale not given: direction of the effect not stated beside the values
[1] = target: Protein translocase subunit SecA (Escherichia coli (strain K12)) (UniProt P10408); assay: Assay to Identify E. coli SecA ATPase Inhibitors; assay type: functional; conditions: 30 µM
[2] = target: T1, Ubiquitin-activating enzyme e1, putative (Leishmania donovani (strain BPK282A1)) (UniProt E9BSI1); assay: Leishmania donovani Ubiquitin Activating Enzyme (LdE1); assay type: functional; conditions: 30 µM
T1 sequence (whole entry): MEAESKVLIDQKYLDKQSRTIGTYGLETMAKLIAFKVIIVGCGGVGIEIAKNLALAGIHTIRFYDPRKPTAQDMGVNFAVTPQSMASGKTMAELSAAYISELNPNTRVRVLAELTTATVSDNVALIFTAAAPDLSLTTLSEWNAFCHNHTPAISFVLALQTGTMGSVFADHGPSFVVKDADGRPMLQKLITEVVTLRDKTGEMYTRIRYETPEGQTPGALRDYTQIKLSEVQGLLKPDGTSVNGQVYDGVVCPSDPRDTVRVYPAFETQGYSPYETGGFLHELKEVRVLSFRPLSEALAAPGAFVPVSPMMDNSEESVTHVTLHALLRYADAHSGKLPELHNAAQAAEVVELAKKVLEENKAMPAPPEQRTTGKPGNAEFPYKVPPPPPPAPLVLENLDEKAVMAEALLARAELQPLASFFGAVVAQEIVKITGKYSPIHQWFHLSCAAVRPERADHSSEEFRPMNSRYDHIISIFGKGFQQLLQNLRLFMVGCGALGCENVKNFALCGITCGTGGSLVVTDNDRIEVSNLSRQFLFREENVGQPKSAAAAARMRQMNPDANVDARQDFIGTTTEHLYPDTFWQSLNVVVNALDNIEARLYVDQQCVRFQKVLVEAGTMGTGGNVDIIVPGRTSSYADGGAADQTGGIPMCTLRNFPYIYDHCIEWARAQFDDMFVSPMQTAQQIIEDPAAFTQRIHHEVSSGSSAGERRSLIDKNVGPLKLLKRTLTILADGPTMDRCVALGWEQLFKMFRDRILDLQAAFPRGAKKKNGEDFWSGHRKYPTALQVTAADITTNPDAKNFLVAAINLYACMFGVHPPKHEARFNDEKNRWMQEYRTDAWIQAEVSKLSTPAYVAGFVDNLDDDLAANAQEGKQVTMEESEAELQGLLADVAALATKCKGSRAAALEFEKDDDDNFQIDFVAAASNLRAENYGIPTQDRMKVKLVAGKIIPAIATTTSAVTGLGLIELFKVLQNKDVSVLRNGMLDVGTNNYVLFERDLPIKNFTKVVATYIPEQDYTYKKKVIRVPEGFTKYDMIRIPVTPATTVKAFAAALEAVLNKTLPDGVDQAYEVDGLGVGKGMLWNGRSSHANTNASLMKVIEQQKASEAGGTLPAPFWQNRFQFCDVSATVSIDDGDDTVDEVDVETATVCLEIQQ

[3] = target: AMP-activated protein kinase, AMPK (Homo sapiens) (UniProt P54646+O43741+P54619+Q9UGJ0+Q9Y478+Q13131+Q9UGI9); assay: AMP-dependent Kinase enzyme assay. An in vitro enzyme assay that detects ADP turnover that is directly proportional to AMPK activity. This uses naive AMPK that is activated during the assay with MK-8722; assay type: functional; conditions: 30 µM
[4] = target: Sialic acid-binding Ig-like lectin 9 (Homo sapiens) (UniProt Q9Y336); assay: Hs-Siglec9 ALPHAscreen SOP 20170721; conditions: 10 µM
Trypanosoma cruzi = assay: Trypanosoma cruzi phosphomannomutase and mannose-1-phosphate guanylyltransferase assay; assay type: functional; conditions: 10 µM
[5] = target: T2, Arginase-2, mitochondrial (Homo sapiens) (UniProt P78540); assay: in vitro enzyme assay to detect the production of urea directly proportional to the activity of Arginase II; assay type: functional; conditions: 33.3 µM; note: in the data most compounds retested in dose-response had high values
T2 sequence (whole entry): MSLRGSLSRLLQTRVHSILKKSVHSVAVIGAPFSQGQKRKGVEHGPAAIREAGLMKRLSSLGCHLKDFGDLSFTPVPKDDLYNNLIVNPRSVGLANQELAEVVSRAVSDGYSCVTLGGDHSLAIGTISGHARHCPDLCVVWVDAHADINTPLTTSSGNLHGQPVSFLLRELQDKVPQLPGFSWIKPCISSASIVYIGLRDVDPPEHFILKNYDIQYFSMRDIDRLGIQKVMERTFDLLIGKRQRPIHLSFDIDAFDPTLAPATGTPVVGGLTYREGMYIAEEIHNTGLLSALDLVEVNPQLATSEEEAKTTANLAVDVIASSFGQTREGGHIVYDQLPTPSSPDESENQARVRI

[6] = target: T3, Proteasome subunit beta (Trypanosoma cruzi) (UniProt O96673); assay: Trypanosoma cruzi proteasome chymotrypsin-like activity (TcProtChymo) assay.; note: in the data most compounds retested in dose-response had high values; assay type: functional; conditions: 9.37 µM
T3 sequence (whole entry): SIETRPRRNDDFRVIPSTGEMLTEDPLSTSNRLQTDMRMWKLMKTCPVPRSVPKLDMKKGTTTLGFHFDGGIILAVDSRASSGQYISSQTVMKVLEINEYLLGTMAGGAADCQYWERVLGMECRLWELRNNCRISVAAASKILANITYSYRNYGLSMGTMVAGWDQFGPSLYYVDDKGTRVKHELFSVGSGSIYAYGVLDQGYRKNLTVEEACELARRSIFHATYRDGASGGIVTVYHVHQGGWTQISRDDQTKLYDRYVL

Homo sapiens = species: Homo sapiens; assay: To identify inhibition of the IFN signalling (Jak-Stat) pathway via expression of an eGFP reporter gene under the control of an IFN-stimulated response element (ISRE) containing MxA promoter.; assay type: functional; conditions: 30 µM
[7] = target: T4, Tyrosyl-tRNA synthetase, putative (Trypanosoma cruzi (strain CL Brener)) (UniProt Q4DSP6); assay: Trypanosoma cruzi tyrosyl tRNA synthetase (TcYRS) _High Tyrosine SOP; assay type: functional; conditions: 30 µM; note: in the data most compounds retested in dose-response had high values
T4 sequence (whole entry): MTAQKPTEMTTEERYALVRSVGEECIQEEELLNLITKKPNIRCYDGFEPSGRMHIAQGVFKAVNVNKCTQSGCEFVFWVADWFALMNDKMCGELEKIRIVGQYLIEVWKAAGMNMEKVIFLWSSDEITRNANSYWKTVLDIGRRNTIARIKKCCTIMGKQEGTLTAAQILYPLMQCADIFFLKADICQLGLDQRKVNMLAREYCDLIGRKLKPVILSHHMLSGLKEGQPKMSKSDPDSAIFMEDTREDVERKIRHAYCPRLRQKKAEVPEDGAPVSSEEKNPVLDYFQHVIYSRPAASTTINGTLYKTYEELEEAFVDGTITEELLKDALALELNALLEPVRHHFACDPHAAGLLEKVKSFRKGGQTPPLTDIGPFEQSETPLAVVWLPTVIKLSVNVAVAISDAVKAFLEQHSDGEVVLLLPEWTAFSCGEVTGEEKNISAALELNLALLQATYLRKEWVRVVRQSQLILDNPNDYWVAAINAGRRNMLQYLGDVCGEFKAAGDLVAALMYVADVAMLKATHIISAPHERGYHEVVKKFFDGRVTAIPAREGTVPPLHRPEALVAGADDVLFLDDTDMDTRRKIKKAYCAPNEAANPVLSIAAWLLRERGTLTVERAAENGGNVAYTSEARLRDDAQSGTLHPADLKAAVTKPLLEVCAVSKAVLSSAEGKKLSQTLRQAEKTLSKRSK

[8] = target: T4, Tyrosyl-tRNA synthetase, putative (Trypanosoma cruzi (strain CL Brener)); assay: Trypanosoma cruzi tyrosyl tRNA synthetase (TcYRS) SOP; assay type: functional; conditions: 30 µM
[9] = target: Chromo domain-containing protein 1 (Saccharomyces cerevisiae (strain ATCC 204508 / S288c) (Baker's yeast)) (UniProt P32657); assay: ScCHD-1 Enzyme Inhibition Assay; assay type: functional; conditions: 30 µM; note: in the data most compounds retested in dose-response had high values
Chain of Chromo domain-containing protein 1 (Saccharomyces cerevisiae (strain ATCC 204508 / S288c) (Baker's yeast)) (P32657 whole entry, the tested form may be a part): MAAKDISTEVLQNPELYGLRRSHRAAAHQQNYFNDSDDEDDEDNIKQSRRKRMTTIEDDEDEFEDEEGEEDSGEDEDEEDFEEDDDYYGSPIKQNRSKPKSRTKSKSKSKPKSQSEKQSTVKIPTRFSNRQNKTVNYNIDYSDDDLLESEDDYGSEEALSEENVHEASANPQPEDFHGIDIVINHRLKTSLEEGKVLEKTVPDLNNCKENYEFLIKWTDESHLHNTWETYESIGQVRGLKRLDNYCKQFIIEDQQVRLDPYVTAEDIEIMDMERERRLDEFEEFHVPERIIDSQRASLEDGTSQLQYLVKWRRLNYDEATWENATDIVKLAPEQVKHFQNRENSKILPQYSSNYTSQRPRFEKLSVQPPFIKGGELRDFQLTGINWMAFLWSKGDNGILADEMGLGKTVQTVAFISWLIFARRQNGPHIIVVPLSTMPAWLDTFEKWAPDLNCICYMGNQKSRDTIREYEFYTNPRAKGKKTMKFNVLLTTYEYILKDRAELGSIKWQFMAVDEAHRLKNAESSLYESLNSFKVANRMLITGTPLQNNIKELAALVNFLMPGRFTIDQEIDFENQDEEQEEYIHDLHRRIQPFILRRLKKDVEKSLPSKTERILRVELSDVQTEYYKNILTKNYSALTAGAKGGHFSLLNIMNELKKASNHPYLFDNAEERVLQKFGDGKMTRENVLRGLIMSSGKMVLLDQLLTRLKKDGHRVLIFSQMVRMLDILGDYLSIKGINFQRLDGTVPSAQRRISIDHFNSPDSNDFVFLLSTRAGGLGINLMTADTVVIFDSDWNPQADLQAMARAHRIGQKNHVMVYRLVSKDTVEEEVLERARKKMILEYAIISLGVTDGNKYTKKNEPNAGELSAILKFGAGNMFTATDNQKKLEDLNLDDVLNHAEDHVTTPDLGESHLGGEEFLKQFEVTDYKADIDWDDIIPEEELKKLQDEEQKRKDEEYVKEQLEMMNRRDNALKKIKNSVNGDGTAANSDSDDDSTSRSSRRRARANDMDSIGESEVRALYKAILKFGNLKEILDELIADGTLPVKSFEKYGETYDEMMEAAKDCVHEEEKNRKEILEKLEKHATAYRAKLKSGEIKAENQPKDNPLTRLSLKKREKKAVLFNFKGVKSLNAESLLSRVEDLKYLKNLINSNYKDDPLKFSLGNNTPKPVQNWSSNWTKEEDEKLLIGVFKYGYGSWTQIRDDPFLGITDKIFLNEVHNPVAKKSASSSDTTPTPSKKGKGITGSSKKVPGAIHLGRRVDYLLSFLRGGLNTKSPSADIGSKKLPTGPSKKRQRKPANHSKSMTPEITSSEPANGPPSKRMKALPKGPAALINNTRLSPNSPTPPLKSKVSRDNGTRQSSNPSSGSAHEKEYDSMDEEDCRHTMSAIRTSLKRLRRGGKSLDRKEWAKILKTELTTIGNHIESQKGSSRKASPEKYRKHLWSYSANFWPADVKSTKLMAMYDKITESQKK

Chain of Sialic acid-binding Ig-like lectin 9 (Homo sapiens) (Q9Y336 whole entry): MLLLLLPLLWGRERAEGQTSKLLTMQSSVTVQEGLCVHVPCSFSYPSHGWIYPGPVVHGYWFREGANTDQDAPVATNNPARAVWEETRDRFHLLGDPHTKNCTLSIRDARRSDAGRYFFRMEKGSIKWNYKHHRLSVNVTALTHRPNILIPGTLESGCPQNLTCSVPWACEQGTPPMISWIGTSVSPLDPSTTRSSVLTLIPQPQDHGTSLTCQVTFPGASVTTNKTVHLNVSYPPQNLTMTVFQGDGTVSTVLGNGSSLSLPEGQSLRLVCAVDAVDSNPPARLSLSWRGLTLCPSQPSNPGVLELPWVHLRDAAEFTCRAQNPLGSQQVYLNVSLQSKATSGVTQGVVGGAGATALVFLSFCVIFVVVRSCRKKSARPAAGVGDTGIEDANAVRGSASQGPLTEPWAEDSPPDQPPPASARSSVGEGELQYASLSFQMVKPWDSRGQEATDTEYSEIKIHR
Chain of Protein translocase subunit SecA (Escherichia coli (strain K12)) (P10408 whole entry): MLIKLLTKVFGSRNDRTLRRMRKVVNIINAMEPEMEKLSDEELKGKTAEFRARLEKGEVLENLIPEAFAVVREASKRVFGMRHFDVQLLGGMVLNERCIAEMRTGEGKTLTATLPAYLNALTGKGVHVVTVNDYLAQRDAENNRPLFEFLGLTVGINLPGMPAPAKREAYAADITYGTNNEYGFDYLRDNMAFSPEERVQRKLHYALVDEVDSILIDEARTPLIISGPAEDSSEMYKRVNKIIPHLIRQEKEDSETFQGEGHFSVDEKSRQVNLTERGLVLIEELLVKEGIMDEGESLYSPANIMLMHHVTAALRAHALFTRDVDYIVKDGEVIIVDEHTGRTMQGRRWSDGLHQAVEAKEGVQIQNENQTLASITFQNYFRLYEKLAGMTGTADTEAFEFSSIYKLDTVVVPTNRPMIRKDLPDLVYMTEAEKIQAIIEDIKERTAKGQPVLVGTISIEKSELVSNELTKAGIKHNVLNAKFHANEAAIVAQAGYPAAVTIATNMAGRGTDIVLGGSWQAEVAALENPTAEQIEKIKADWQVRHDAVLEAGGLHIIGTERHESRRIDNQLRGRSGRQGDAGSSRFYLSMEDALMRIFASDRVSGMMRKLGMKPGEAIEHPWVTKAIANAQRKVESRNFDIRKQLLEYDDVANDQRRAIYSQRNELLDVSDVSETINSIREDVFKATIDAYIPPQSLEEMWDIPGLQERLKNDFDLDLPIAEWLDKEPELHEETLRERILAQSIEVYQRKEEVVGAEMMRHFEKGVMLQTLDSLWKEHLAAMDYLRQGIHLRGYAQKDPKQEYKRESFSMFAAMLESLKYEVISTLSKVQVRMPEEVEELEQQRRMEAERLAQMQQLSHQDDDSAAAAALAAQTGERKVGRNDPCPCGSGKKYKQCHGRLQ

SMILES	Percent Effect [1] [%]	Percent Effect [2] [%]	Percent Effect [3] [%]	Percent Effect [4] [%]	Percent Effect (Trypanosoma cruzi) [%]	Percent Effect [5] [%]	Percent Effect [6] [%]	Percent Effect (Homo sapiens) [%]	Percent Effect [7] [%]	Percent Effect [8] [%]	Percent Effect [9] [%]
CN(Cc1cnn(C)c1)C(=O)Cn1c(CS(C)(=O)=O)nc2ccccc21	-1.5	10.5	3.77	-0.257	-3.6	-8.28	11.2	9.18	5.32	10.4	-3.69
Cc1ccc(CC(=O)N2Cc3nccn3CC(CN(C)C)C2)cc1 (stereo unspecified)	2.93	11	-4.31	9.23	0.198	5.59	15.3	20.1	8.33	16.1	-2.84
O=C(c1ccc[nH]1)N1C[C@H](OCc2cccnc2)[C@H]2COC[C@H]21	-4.86	0	2.4	-3.13	1.17	-1.25	12.3	-27.9	8.91	-3.66	-5.43
O=C(O)C1CCCCN1C(=O)c1cccc(C(F)(F)F)c1 (stereo unspecified)	-6.15	13.2	-2.92	7.67	1.4	-2.88	2.62	-1.55	4.43	16.1	3.59
Cc1nnc(NCc2ccccc2Cl)c(C#N)c1C	-1.72	-29.7	-32.4	-2.89	2.51	1.29	5.39	26.5	13.9	11	5.89
CN(C)C(CNC(=O)NCCc1cccc(O)c1)c1ccco1 (stereo unspecified)	-1.55	5.41	0.167	22.4	3.81	6.7	13	-1.66	0	6.17	-9.98
Cc1cnn(C2CCCN(C(=O)c3cn4cccnc4n3)C2)c1 (stereo unspecified)	-4.17	8.11	-11.5	17.1	1.04	-6.01	1.62	7.34	7.39	16.1	-12.7
c1ccc2oc(CCCN3CCOC(Cn4cccn4)C3)nc2c1 (stereo unspecified)	-3.85	5.2	0.772	0.668	6.56	-3.16	0.889	7.24	0	7.06	5.28
CC(CCc1ccco1)NC(=O)Nc1cc(C(F)(F)F)c[nH]c1=O (stereo unspecified)	-8.08	7.89	40.7	3.56	0.467	-3.24	13.1	17	7.39	13.6	-2
CC(NC(=O)NCC1(c2ccccc2)CCC1)c1nncn1C (stereo unspecified)	-3.15	13.2	-7.01	-5.58	-5.7	8.63	5.67	-2.94	5.42	16.1	-6.58
CN(Cc1ccccn1)C1COC2(CCN(Cc3nccs3)CC2)C1 (stereo unspecified)	-4.64	21.3	-8.85	-0.12	1.35	-57.5	12.8	5.05	5.21	20	-11.7
O=C(NCCCN1CCOCC1)c1cc(-c2ccc3c(c2)CCO3)n[nH]1	-5.47	-20	-0.583	0.426	2.36	-15	12.2	-4.93	1.06	-2.56	-5.21
Cc1noc(C)c1CNC(=O)N1CCN(Cc2cscn2)CC1	-5.7	15.8	-5.03	9.82	5.45	0.766	3.51	-2.83	6.37	17.1	-14.9
Cc1ccc(CNC(=O)NCCCn2nc3ccccn3c2=O)s1	-7.23	16.2	-11	15.3	6.89	-18.8	5.95	7.36	6.4	-70.4	-16.6
CC1CCN(CCNC(=O)c2cncnc2C(C)C)CC1	0.314	4.17	-2.65	-7.34	-5.34	2.21	11.1	0.616	1.05	5.13	-2.34
O=C(CCN1C(=O)CCC1=O)Nc1cnn(-c2ccccc2Cl)c1	-6.27	10.8	6.39	1.29	-7.52	-0.185	5.92	20.3	4.95	6.1	4.56
O=C1CO[C@@H]2CN(CC3CCOCC3)C[C@H]2N1CC1CC1	-3.37	10.8	5.33	-0.714	-5.18	5.41	20.1	10.6	5.41	17.9	3.58
CCc1[nH]ncc1C(=O)N1CCCN(Cc2cnn(C(C)C)c2)CC1	-1.61	29.7	-18.5	-5.54	4.62	-18	18.7	24.4	3.45	13.6	-9.88
O=C(CC1CCCC1)NCCn1ccc(-c2ccccn2)n1	-2.17	2.6	9.65	12	-3.85	0.645	-2.09	-8.59	2.12	6.41	-2.03
O=C(NC1COC2(CCN(Cc3ccccn3)CC2)C1)c1ccccn1 (stereo unspecified)	-2.18	23.4	-0.85	-5.11	0.888	8.39	16.7	10.3	10.6	16.7	31.1
O=C(COc1coc(CN2CCCCC2)cc1=O)Nc1ccc(Cl)cc1	-3.05	1.33	4.41	7	-0.982	-7.92	6.1	-11.6	6.35	10.3	0.832

From ChEMBL document CHEMBL3988442, “University of Dundee, Small-Polar-MMV Screening Library” (2021)
